According to PubChem BioAssay:
Unmarked numbers belong to inactive results.

Experiment: ATP-based viability of Huh7 replicon cells – cell-based, CellTiter-Glo luminescence, basal, 48 h, cytotoxicity control for HCV replication inhibitor project, primary screen (AID 1143);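 further: Huh7 hepatoma cells carrying a hepatitis C replication reporter with no stimulus; test concentration not given here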
Conditions: higher = more signal, called active from +8 up or from −8 down

Row | Structure (SMILES) | z-score
1 | CO[C@H]1COC(=O)CC=C[C@H](C)[C@@H](OC)COC(=O)CC=C[C@@H]1C | -0.909
2 | COCCOC(=O)N1C(=O)[C@@]2(c3cc(C#CCCO)ccc31)[C@H](C(=O)N1CCCCCCC1)[C@H]1C(=O)O[C@H](c3ccccc3)[C@H](c3ccccc3)N1[C@@H]2c1ccc(O)cc1 | -4.07
3 | Cc1ccc(N2C(=O)c3ccccc3[C@@H](C(=O)NCc3ccccc3)[C@@H]2c2ccc(CO)cc2)nc1 | -1.54
4 | CC(=O)NCCCC[C@@H]1NC(=O)[C@@H]2C[C@H](C(=O)NCCCCCNC(=O)CS)[C@H](c3ccc(O)cc3)N2C1=O | -1.62
5 | O=C(CS)NCCCCCNC(=O)[C@H]1C[C@H]2C(=O)N3CCC[C@H]3C(=O)N2[C@H]1c1ccc(O)cc1 | -0.564
6 | C[C@@H]1CC[C@H]2C(=O)N3CCC[C@H]3C(=O)N2[C@H]1c1ccc(Br)cc1 | -0.184
7 | O=C1O[C@@H](c2ccccc2)[C@@H](c2ccccc2)N2[C@@H](c3ccc(O)cc3)[C@]3(C(=O)Nc4ccc(C#CC5(O)CCCCCC5)cc43)[C@@H](C(=O)Nc3nc4ccccc4s3)[C@H]12 | -2.23
8 | C[N+](C)(C)CCCC[C@@H]1NC(=O)[C@H]2C[C@@H](C(=O)NCc3ccc(F)cc3)[C@@H](c3cccc(OCCO)c3)N2C1=O | -0.533
9 | CO[C@H]1COC(=O)[C@H](Cc2ccccc2)NC(=O)CC=C[C@@H](C)[C@H](OC)COC(=O)CC=C[C@@H]1C | -1.21
10 | COC(=O)c1c(CC[C@@H](CO)NC(=O)N[C@H](Cn2cc(-c3cncn3C)nn2)C(C)C)oc(C(C)=O)c1C(=O)OC | -3.48
11 | C=C(COC)/C(=C/C[C@@H](OC(C)=O)c1cccc(OCCO)c1)c1cc(C(=O)OC)ccc1OC | -1.42
12 | COCC(=C=CC[C@H](O)c1ccc(OCCO)cc1)C[C@H](O)c1ccccn1 | -0.23
13 | CCOC(=O)[C@H]1C/C=C/C[C@H](C(=O)OCC)C(=O)O[C@H]2[C@@H](OC)O[C@H](CO)[C@@H](OC(=O)Nc3ccc(Br)cc3)[C@@H]2OC1=O | -6.64
14 | CCN1C(C)=C(C(=O)OC)[C@@H](c2ccccc2)N2C(=O)[C@@]3(C(=O)OC)O[C@@]12[C@@H]1C(=O)N(c2ccccc2)C(=O)[C@@H]13 | -1.77
15 | CC(C)N1CC=CC23O[C@@H]4/C=C\CCCOC(=O)C4[C@H]2C(=O)N(CCCCCO)[C@@H]3C1=O (stereo partly specified) | -0.143
16 | C=C(COC)/C(=C/C[C@H](OC(C)=O)c1ccc(OCCO)cc1)c1cnc2ccccc2c1 | -0.843
17 | COCCOC(=O)N1C(=O)[C@@]2(c3cc(C#CCNC(N)=O)ccc31)[C@H](c1ccc(OCCO)cc1)N1[C@H](c3ccccc3)[C@H](c3ccccc3)OC(=O)[C@H]1[C@@H]2C(=O)N1CCCCCCC1 | -2.36
18 | CO[C@H]1COC(=O)[C@@H](OCc2ccccc2)C=C[C@H](C)[C@@H](OC)COC(=O)[C@H](OCc2ccccc2)C=C[C@@H]1C | -2.26

Row | Structure (SMILES) | z-score
19 | NC(=O)NCC#Cc1ccc2c(c1)[C@]1(C(=O)N2)[C@H](C(=O)N2CCCCCCC2)[C@H]2C(=O)O[C@H](c3ccccc3)[C@H](c3ccccc3)N2[C@@H]1c1ccccc1OCCO | -0.481
20 | COCCCNC(=O)[C@@]1(Sc2ccc(C)cc2)CC(=O)N(Cc2cc(C(F)(F)F)cc(C(F)(F)F)c2)[C@@H]1c1ccc(CO)cc1I | -1.47
21 | C=CCC1=C[C@H]2[C@H]([C@@H]3C=C[C@]2(CC=C)C(=O)[C@]32CO2)[C@@]2(CO2)C1=O | -3.26
22 | O=C(NCc1ccccc1)[C@@]1(CCS(=O)(=O)c2ccccc2)COC(c2ccc(OCCCO)cc2)=N1 | -3.07
23 | C=CCNC(=O)[C@H]1[C@@H]2C(=O)O[C@@H](c3ccccc3)[C@@H](c3ccccc3)N2[C@@H](c2ccccc2OCCO)[C@]12C(=O)N(C(=O)OCCOC)c1ccc(C#CCNC(N)=O)cc12 | -1.76
24 | CCCCO[C@H]1C[C@H]2C(Br)=C[C@@]1(CO)C(=O)[C@]21CO1 | -0.483
25 | CN1CCC(CCCO)=CC1C1CC1 (stereo unspecified) | -3.2
26 | COc1ccc(CCNC(=O)[C@@]2(c3ccc([N+](=O)[O-])cc3)CC(=O)N(C(C)C)[C@@H]2c2ccc(CO)cc2)cc1 | -3.13
27 | Cc1ccc(S[C@]2(C(=O)O)CC(=O)N(Cc3ccccc3)[C@@H]2c2ccc(CO)cc2)cc1 | -1.22
28 | C=CCc1cccc([C@@H]2[C@@H](C)CC[C@H]3C(=O)N4[C@H](c5cccc(CC=C)c5)[C@@H](C)CC[C@H]4C(=O)N23)c1 | -3.75
29 | COc1ccc([Si](C)(C)[C@H]2[C@H](CCO)O[C@@]3(C(=O)N(Cc4ccc(N5CCCCC5=O)cc4)c4ccccc43)[C@@H]2C)cc1 | -3.56
30 | CCCNC(=O)[C@@]1(Sc2ccc(C)cc2)CC(=O)N(Cc2ccccc2Cl)[C@@H]1c1ccc(CO)cc1 | -6.06
31 | CO[C@H]1COC(=O)[C@H](CCSC)NC(=O)CC=C[C@@H](C)COC(=O)[C@@H](OCc2ccccc2)C=C[C@@H]1C | 0.111
32 | C[C@@H]1CC[C@H]2C(=O)N3[C@@H](CC[C@@H](C)[C@@H]3c3cccc(N4CCOCC4)c3)C(=O)N2[C@H]1c1cccc(N2CCOCC2)c1 | -0.334
33 | CO[C@]12C=C(Br)[C@@H](C[C@@H]1c1ccccc1)[C@@]1(CO1)C2=O | -1.7
34 | C=CCC(OC(C)=O)[C@@H]1[C@@H](N(Cc2ccc(-c3ccccc3)cc2)C(=O)c2ccc(C)cc2)c2cc(OCCCO)ccc2N1C(=O)c1ccc(-c2ccccc2)cc1 (stereo partly specified) | -1.62
35 | CC(=O)NCCCC[C@@H]1NC(=O)[C@@H]2C[C@H](C(=O)NCCCCCCN(C)C)[C@H](c3ccc(O)cc3)N2C1=O | -0.849
36 | O=C1c2ccccc2[C@](Cc2ccccc2I)(C(=O)NCc2ccccc2)[C@H](c2ccc(CO)cc2)N1Cc1ccccc1C(F)(F)F | -2.5
